We go through 36 molecules from PubChem BioAssay.

Values without a mark were called inactive. For some assays here: Results with a measured potency or affinity are listed apart. Activity calls are given as the source filed them. Unless noted, how the calls were made is not given here.

Experiment [1] deals with Calcium-dependent protein kinase 1 (Plasmodium falciparum (isolate 3D7)) (UniProt P62344). As to the kind of experiment: PfCDPK1 kinase inhibitors, biochemical, TCAMS library (AID 1159585; cut-off not given, nearly all actives have IC50 up to about 0.98 µM;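 further: inhibitors leave more ATP so luminescence rises with inhibition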). The settings on record: recombinant PfCDPK1, Kinase-Glo ATP depletion luminescence.
Sequence of Calcium-dependent protein kinase 1 (Plasmodium falciparum (isolate 3D7)) (P62344 whole entry, looked up): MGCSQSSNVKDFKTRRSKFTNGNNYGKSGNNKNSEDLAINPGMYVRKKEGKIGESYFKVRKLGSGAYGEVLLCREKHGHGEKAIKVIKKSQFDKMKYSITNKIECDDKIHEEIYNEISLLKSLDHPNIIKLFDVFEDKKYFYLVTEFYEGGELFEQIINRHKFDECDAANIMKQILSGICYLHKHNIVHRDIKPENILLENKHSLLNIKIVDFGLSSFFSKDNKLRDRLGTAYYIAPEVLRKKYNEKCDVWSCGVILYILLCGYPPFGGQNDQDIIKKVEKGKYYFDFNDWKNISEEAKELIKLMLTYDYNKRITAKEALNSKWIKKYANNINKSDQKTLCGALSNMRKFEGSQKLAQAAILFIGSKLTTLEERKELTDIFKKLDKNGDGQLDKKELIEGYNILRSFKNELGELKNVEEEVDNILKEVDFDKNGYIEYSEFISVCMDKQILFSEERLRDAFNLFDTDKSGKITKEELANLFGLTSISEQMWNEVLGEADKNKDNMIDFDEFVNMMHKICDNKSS
The target of experiment [2] is Plasmodium falciparum protein kinase 6 (PK6, PF3D7_1337100) (UniProt Q8IDW1). As to the kind of experiment: PfPK6 kinase inhibitors, biochemical, TCAMS library (AID 1159586). The settings on record: recombinant PfPK6, Kinase-Glo ATP depletion luminescence. (In Kinase-Glo more light means more ATP remaining.)
Sequence of Plasmodium falciparum protein kinase 6 (PK6, PF3D7_1337100) (Q8IDW1 1-305): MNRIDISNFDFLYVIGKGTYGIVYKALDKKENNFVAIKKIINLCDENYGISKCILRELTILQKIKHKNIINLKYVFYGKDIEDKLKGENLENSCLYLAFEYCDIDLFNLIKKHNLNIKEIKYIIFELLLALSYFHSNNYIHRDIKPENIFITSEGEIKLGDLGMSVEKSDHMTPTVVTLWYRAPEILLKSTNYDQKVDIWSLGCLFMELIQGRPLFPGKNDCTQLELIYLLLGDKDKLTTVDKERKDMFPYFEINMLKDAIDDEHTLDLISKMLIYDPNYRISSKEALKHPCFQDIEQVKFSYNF
Experiment [3] concerns the target Protein kinase 7 (PK7), Plasmodium falciparum 3D7 (PF3D7_0213400) (UniProt Q7YTF7). The experiment can be described thus: inhibition of Plasmodium PK7 catalytic activity – biochemical, TCAMS antimalarial set, Kinase-Glo luminescence (AID 1159587). The settings on record: recombinant PfPK7, Kinase-Glo ATP depletion luminescence.
The target in experiment [4] is Calcium-dependent protein kinase 4 (Plasmodium falciparum (isolate 3D7)) (UniProt Q8IBS5). The experiment can be described thus: PfCDPK4 kinase inhibitors, biochemical, TCAMS library (AID 1159588; cut-off not given, nearly all actives have IC50 up to about 0.91 µM). The settings on record: recombinant PfCDPK4, Kinase-Glo ATP depletion luminescence.
Sequence of Calcium-dependent protein kinase 4 (Plasmodium falciparum (isolate 3D7)) (Q8IBS5 whole entry, looked up): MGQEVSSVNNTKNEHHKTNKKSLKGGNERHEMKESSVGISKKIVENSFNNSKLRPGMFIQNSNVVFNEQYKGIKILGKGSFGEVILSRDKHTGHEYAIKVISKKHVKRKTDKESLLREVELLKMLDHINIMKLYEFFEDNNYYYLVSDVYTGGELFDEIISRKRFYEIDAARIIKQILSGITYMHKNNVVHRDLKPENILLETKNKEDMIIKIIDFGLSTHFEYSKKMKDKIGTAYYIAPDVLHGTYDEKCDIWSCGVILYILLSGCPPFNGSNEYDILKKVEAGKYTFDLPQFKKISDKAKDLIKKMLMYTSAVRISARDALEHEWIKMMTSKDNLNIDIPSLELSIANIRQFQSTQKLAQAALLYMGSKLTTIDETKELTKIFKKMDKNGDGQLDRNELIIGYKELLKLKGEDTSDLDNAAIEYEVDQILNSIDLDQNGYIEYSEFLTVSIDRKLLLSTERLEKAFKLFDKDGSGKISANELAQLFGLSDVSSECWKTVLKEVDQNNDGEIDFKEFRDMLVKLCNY
Experiment [5] can be described thus: antimalarial activity against Dd2 strain (AID 2302;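 active means growth inhibition above 50% at the single 2 µM test dose, taken to imply half-maximal potency below 2 µM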;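 further: 0% = DMSO untreated growth and 100% = chloroquine plus artemisinin killed control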). The settings on record: P. falciparum Dd2 in RBCs, LDH growth readout, 72 h; at 2 µM; stronger effect = higher value.
A short description of experiment [6]: HepG2 cytotoxicity, primary screen, cytotoxicity control for P. falciparum antimalarial project, cell-based, ATP luminescence (AID 2303;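 active means inhibition above 50%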;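 further: 0% = DMSO wells and 100% = digitonin-killed cells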). The settings on record: HepG2 viability, 24-48 h, at 10 µM, stronger effect = higher value.
Experiment [7] has as its target L-lactate dehydrogenase (Plasmodium falciparum (isolate CDC / Honduras)) (UniProt Q27743). As to the kind of experiment: PfLDH activity inhibition – cell lysate, 3D7 strain, counter-screen for P. falciparum growth inhibition project (AID 2304).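 Further: 0% = vehicle and 100% = reference inhibitor.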 The settings on record: P. falciparum 3D7 crude extract, LDH APAD/NBT absorbance; at 2 µM; stronger effect = higher value. A general note: A counterscreen serves to expose hits that act by an unwanted route or on another target.

The nature of experiment [8]: inhibition of 3D7 malaria parasite growth – strain 3D7 (AID 2306).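 Further: 0% = DMSO wells and 100% = chloroquine plus artemisinin control wells.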 The following applies: P. falciparum 3D7 erythrocytic growth, LDH absorbance, 72 h; at 2 µM; stronger effect = higher value.
The test system of another experiment is F380Y. As to the kind of experiment: modulators of BK channel variants, profiling panel, selectivity assay, cell-based, U2OS BacMam, thallium flux, beta subunits (AID 1259406;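 active means thallium flux through the channel raised or lowered by more than 3 SD from vehicle-only wells, actives on both sides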;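 further: initial slope of Thallos dye fluorescence rise after thallium is added; log ratio against the mean of 0.3% DMSO vehicle wells on the same plate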). The settings on record: at 30 µM.
The subject of the next experiment is F380Y/beta1. The experiment is described as above. The following applies: at 30 µM.
The subject of another experiment is F380Y/beta2Delta. The description is as above. The following applies: at 30 µM.
Another experiment has as its system F380Y/beta4. The description is as above. The settings on record: at 30 µM.
For experiment [9], the target named is Calcium-activated potassium channel subunit alpha-1 (Homo sapiens) + Leucine-rich repeat-containing protein 26 (Homo sapiens) (UniProt Q12791+Q2I0M4). The experiment is described as above. The following applies: F380Y/Slo1WT/gamma1, at 30 µM.
Sequence of Calcium-activated potassium channel subunit alpha-1 (Homo sapiens) + Leucine-rich repeat-containing protein 26 (Homo sapiens) (Q2I0M4 whole entry, looked up, one chain of several): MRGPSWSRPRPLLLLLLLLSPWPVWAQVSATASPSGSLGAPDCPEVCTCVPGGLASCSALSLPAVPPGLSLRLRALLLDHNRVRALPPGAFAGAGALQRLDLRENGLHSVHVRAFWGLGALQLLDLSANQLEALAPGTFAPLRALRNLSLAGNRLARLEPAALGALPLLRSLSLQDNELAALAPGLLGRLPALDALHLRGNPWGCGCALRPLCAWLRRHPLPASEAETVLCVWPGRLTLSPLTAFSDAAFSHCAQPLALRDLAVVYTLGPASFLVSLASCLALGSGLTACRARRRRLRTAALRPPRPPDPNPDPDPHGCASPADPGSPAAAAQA
The subject of a further experiment is R275C. The experiment is described as above. The settings on record: at 30 µM.
Another experiment concerns R275C/beta1. The description is as above. The following applies: at 30 µM.
The test system of the next experiment is R275C/beta2Delta. The experiment is described as above. The following applies: at 30 µM.
The test system of a further experiment is R275C/beta4. The experiment is described as above. The following applies: at 30 µM.
The next experiment deals with R275C/Slo1WT/beta2. Described as above. The settings on record: at 30 µM.

Sequence of Protein kinase 7 (PK7), Plasmodium falciparum 3D7 (PF3D7_0213400) (Q7YTF7 1-343): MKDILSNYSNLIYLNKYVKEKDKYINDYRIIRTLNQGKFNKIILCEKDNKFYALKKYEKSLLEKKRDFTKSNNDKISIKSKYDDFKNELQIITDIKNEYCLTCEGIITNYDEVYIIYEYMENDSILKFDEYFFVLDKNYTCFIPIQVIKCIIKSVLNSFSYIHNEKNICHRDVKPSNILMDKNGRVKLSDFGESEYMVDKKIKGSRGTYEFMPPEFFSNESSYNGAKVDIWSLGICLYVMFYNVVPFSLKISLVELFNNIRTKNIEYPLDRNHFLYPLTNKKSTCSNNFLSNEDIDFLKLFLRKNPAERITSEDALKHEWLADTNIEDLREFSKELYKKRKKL
Sequence of L-lactate dehydrogenase (Plasmodium falciparum (isolate CDC / Honduras)) (Q27743 whole entry, looked up): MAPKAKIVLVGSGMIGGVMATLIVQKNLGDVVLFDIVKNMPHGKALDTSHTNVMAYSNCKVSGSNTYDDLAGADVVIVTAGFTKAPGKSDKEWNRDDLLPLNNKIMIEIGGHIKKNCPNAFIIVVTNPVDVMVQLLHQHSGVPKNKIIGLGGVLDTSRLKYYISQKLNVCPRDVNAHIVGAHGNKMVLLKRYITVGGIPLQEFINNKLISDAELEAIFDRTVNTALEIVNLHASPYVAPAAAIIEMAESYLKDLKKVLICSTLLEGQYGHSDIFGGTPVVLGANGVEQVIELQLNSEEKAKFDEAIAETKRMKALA

In the case of `COc1cc(-c2nc(-c3ccc4c(c3)CC/C4=N\O)c(-c3ccncc3)[nH]2)ccc1OCCN1CCCCC1`, the outcome in experiment [1], in [2], in experiment [3] and in experiment [4] was inactive.
As for `CCOc1cc(/C=N/Nc2nc(C)cc(-n3nc(C)cc3C)n2)ccc1O`, the outcome in experiment [1], in [2], in [3] and in experiment [4] was inactive.
With `O=[N+]([O-])c1ccc(/C=N/O)nc1`, the result in [1], in experiment [2], in experiment [3] and in [4] was inactive.
In the case of `CC(C)C[C@H](C(=O)N[C@H](C(=O)Nc1nccs1)C(C)(C)C)[C@H](CCC(F)(F)F)N(O)C=O`, the outcome in experiment [1], in experiment [2], in experiment [3] and in [4] was inactive.
On to `COc1ccc(N=[N+]([O-])c2ccccc2[N+]([O-])=Nc2ccc(OC)cc2)cc1`, for which the outcome in [1], in experiment [2], in experiment [3] and in experiment [4] was inactive.
For `C/C(=N\NC(N)=O)C1=C(O)C(c2ccccc2)N(C2CCCCC2)C1=O` (stereo not drawn), the result in [1], in experiment [2], in [3] and in experiment [4] was inactive.
In the case of `CCCCCC(C)C(C)c1cc(O)c2c(c1)OC(C)(C)C=C2c1cc[n+]([O-])cc1` (stereo not drawn), the result in experiment [1], in [2], in experiment [3] and in experiment [4] was inactive.
As for `NC(N)=N/N=C/c1c[nH]c2ccc(-c3ccccc3)cc12`, the result in experiment [1], in [2], in [3] and in experiment [4] was inactive.
Turning to `CO[C@H](C)[C@H](NC(=O)[C@@H](CC(C)C)[C@H](CCC(F)(F)F)N(O)C=O)C(=O)Nc1nccs1`, the result in experiment [1], in experiment [2], in experiment [3] and in [4] was inactive.
On to `CCC[C@@H]([C@H](CC1CCCCC1)C(=O)N[C@H](C(=O)Nc1nccc(N)n1)C(C)(C)C)N(O)C=O`, for which the result in experiment [1], in [2], in experiment [3] and in experiment [4] was inactive.
On to `COc1ccc2nc(/N=C(\N)NC(=O)Nc3ccccc3)nc(C)c2c1`, for which the outcome in [1], in [2], in experiment [3] and in experiment [4] was inactive.
With `O/N=C1\CCc2cc(-c3nc(-c4ccc(OCCN5CCCCC5)cc4)[nH]c3-c3ccncc3)ccc21`, the result in experiment [1], in [2], in experiment [3] and in [4] was inactive.
For the molecule `COc1ccc(C2=[N+]([O-])c3ccccc3C2=O)cc1`, the result in experiment [1], in experiment [2], in experiment [3] and in experiment [4] was inactive.
On to `O=C(Cc1ccc[n+]([O-])c1)Nc1cccc(-c2cccc(-c3nc4ccc(C(F)(F)F)cc4[nH]3)c2)c1`, for which the outcome in experiment [1], in [2], in [3] and in experiment [4] was inactive.
Consider `CCCCCC(C)C(C)c1cc(O)c2c(c1)OC(C)(C)CC2c1cc[n+]([O-])cc1` (stereo not drawn), for which the outcome in experiment [1], in [2], in [3] and in experiment [4] was inactive.
For `COc1ccc(Nc2nc(N/N=C/c3cc(Br)c(O)cc3O)nc(Nc3ccc([N+](=O)[O-])cc3)n2)cc1`, the result in [1], in experiment [2], in experiment [3] and in experiment [4] was inactive.
Consider `COc1cc(/C=N/Nc2ccnc3cc(Cl)ccc23)ccc1O`, for which the result in [1], in [2], in experiment [3] and in experiment [4] was inactive.
Take `O=C(O)CCSSc1cccc[n+]1[O-]`: the outcome in [1], in experiment [2], in experiment [3] and in experiment [4] was inactive.
On to `COc1cc(-c2nc(-c3ccc4c(c3)CC/C4=N\O)c(-c3ccncc3)[nH]2)ccc1OCCN1CCN(C)CC1`, for which the result in [1], in [2], in experiment [3] and in [4] was inactive.
Turning to `O/N=C1\CCc2cc(-c3nc(-c4cccc(OCCNCc5ccc(F)cc5)c4)[nH]c3-c3ccncc3)ccc21`, the result in experiment [1], in experiment [2], in [3] and in [4] was inactive.
For the molecule `Cc1cc(-c2cc(-c3ccc(OCCN(C)C)cc3)[nH]c2-c2ccc3c(c2)CC/C3=N\O)ccn1`, the result in experiment [1], in experiment [2], in experiment [3] and in experiment [4] was inactive.
On to `O=C(Cc1ccc[n+]([O-])c1)Nc1cccc(-c2cccc(-c3nc4ccc(F)cc4[nH]3)c2)c1`, for which the outcome in experiment [1], in [2], in experiment [3] and in [4] was inactive.
For `N=C(N)c1ccc(/C=C/c2ccc(C(=N)N)cc2O)cc1`, the result in [1], in [2], in experiment [3] and in [4] was inactive.
For the molecule `COc1ccc(Nc2nc(N/N=C/c3cc(Cl)ccc3O)nc(Nc3ccccc3)n2)cc1`, the result in [1], in experiment [2], in [3] and in [4] was inactive.
For the molecule `Oc1cccc(-c2nc(-c3ccc4oc5ccc(-c6nc(-c7cccc(O)c7)[nH]c6-c6ccccc6)cc5c4c3)c(-c3ccccc3)[nH]2)c1`, the result in experiment [1], in experiment [2], in experiment [3] and in experiment [4] was inactive.
With `Cc1cccc2[nH]c(-c3cccc(-c4ccc(NC(=O)Cc5ccc[n+]([O-])c5)cc4)c3)nc12`, the outcome in experiment [1], in [2], in experiment [3] and in [4] was inactive.
On to `CC1CCC(C[C@H](C(=O)N[C@@H](CCC(=O)N2CCCCC2)C(=O)Nc2nccs2)[C@H](C(C)C)N(O)C=O)CC1` (stereo partly drawn), for which the result in experiment [1], in experiment [2], in [3] and in experiment [4] was inactive.
In the case of `CN(C)C[C@H](O)[C@H](c1ccccc1)c1ccc(Cl)cc1`, the result in experiment [1], in experiment [2], in experiment [3] and in [4] was inactive.
For the molecule `O=C1C=CC(=C2NC(c3ccccc3)=C(c3ccc4oc5ccc(C6=C(c7ccccc7)NC(=C7C=CC(=O)C=C7)N6)cc5c4c3)N2)C=C1`, the result in experiment [1], in experiment [2], in [3] and in [4] was inactive.
In the case of `CCCC[C@H](C(=O)NCc1ccccc1C(F)(F)F)N1C(=O)CCC1C(=O)Nc1ccc([N+](=O)[O-])cc1` (stereo partly drawn), the result in experiment [1], in experiment [2], in experiment [3] and in [4] was inactive.
`c1cc2nc(CCCCCc3nc4ccc(C5=N[C@H]6CCCC[C@H]6N5)cc4[nH]3)[nH]c2cc1C1=N[C@H]2CCCC[C@H]2N1`: the result in experiment [1], in experiment [2], in experiment [3] and in experiment [4] was inactive.
Take `Nc1c2c(nc3ccccc13)/C(=C/c1ccc(O)cc1)CCC2`: the outcome in [1], in experiment [2], in [3] and in [4] was inactive.
For `O=C(N/C=N/c1cc([N+](=O)[O-])c(-c2cccnc2)n1-c1ccc(O)cc1)c1ccccc1`, the result in [1], in experiment [2], in [3] and in experiment [4] was inactive.
A word on the inhibition: it is the relative decrease from the control value, in per cent. Consider `O=C(Nc1ccc(Oc2ccc(OC(F)(F)F)cc2)cc1)c1ccco1`, for which the growth inhibition is 71% (active) in [5] and 90% (active) in experiment [8]. The inhibition in experiment [6] was 5%; in experiment [7], -1%. The outcome in experiment [1], in experiment [2], in [3] and in experiment [4] was inactive. Moreover, the log fold change Tl+ flux with F380Y is -0.43 (active); in the experiment with F380Y/beta1 it was -0.196 (active); in the experiment with F380Y/beta2Delta it was -0.597 (active); with F380Y/beta4 it was -0.36 (active); in experiment [9], -0.305 (active); in the experiment on R275C, -0.00331. For the same molecule, the log fold change Tl+ flux in the experiment on R275C/beta1 was -0.0279; with R275C/beta2Delta, 0.0205; in the experiment with R275C/beta4, -0.00484; in the experiment with R275C/Slo1WT/beta2, 0.0301.
Consider `Nc1cc(/C=C/c2ccc(O)cc2)nc2ccccc12`, for which the result in experiment [1], in experiment [2], in [3] and in experiment [4] was inactive.
With `COc1ccc2nc(C)cc(N/N=C/c3cc(C)ccc3O)c2c1`, the outcome in experiment [1], in [2], in experiment [3] and in experiment [4] was inactive.
